Experiment [1] deals with Cytochrome P450 2C19 (Homo sapiens) (UniProt P33261). Description: Cytochrome P450 Family 2 Subfamily C Member 19 (CYP2C19) small molecule antagonists: luciferase reporter qHTS assay (AID 1671197). Further: nearly all actives have a fitted effect of over 65% in size. Further: potency means the concentration at half of the fitted maximal effect. The following applies: P450-Glo CYP2C19 enzyme, luciferin luminescence, 1 h; series mostly up to 115 µM. The procedure, abridged:
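P450-Glo CYP2C19 system: enzyme-substrate mix with compound 10 min at room temperature, then NADPH regeneration solution, 1 h at 37C. Proluciferin-to-luciferin conversion detected by luminescence after 20 min with detection reagent; ketoconazole as positive control.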

Experiment [2] deals with Cytochrome P450 2C9 (Homo sapiens) (UniProt P11712). Kind of experiment: Cytochrome P450 Family 2 Subfamily C Member 9 (CYP2C9) small molecule antagonists: luciferase reporter qHTS assay (AID 1671198). Further: nearly all actives have a fitted effect of over 50% in size. Further: potency means the concentration at half of the fitted maximal effect. Particulars: P450-Glo CYP2C9 enzyme assay, luciferin luminescence; series mostly up to 115 µM. The procedure, abridged:
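CYP2C9 activity was measured with a P450-Glo proluciferin substrate. Enzyme–substrate mix was held with compound for 10 min at room temperature, then NADPH regeneration solution was added for 1 h at 37C. Luciferin product was read as luminescence.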

Experiment [3] has as its target Cytochrome P450 1A2 (Homo sapiens) (UniProt P05177). Kind of experiment: Cytochrome P450 Family 1 Subfamily A Member 2 (CYP1A2) small molecule antagonists: luciferase reporter qHTS assay (AID 1671199). Further: nearly all actives have a fitted effect of over 50% in size. Further: potency means the concentration at half of the fitted maximal effect. The following applies: P450-Glo CYP1A2 enzyme, luciferin luminescence, 1 h; series mostly up to 115 µM. The method, boiled down:
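Compounds were incubated with CYP1A2 and a luminogenic proluciferin substrate for 10 min at room temperature before the reaction was started with NADPH regeneration solution. After 1 h, detection reagent was added and light output, proportional to CYP activity, was recorded.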
A general note: Reporter assays use an easily measured gene product as a stand-in for the process of interest.

The target of experiment [4] is Cytochrome P450 3A4 (Homo sapiens) (UniProt P08684). Kind of experiment: Cytochrome P450 Family 3 Subfamily A Member 4 (CYP3A4) small molecule antagonists: luciferase reporter qHTS assay (AID 1671201). Further: nearly all actives have a fitted effect of over 50% in size. Further: potency means the concentration at half of the fitted maximal effect. Particulars: P450-Glo CYP3A4 enzyme, luciferin luminescence, 1 h; series mostly up to 115 µM. The method, boiled down: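 Proluciferin-to-luciferin conversion by CYP3A4, NADPH-regenerated, 1 h RT; luminescence read as RLU. Ketoconazole as control.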
Sequence of Cytochrome P450 3A4 (Homo sapiens) (P08684 whole entry, looked up): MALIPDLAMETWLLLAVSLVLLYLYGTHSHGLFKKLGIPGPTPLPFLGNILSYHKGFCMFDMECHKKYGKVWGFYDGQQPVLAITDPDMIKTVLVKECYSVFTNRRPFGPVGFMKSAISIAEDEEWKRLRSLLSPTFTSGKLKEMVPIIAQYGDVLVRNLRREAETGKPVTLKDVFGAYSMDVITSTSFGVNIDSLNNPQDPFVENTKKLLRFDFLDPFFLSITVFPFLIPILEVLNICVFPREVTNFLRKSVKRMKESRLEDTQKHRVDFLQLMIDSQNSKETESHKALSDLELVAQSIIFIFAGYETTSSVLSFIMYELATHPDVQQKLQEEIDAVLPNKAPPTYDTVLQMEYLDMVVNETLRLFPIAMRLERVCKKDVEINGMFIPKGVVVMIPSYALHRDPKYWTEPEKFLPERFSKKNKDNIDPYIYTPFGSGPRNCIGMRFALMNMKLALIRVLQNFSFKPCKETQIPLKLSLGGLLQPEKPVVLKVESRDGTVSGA

In experiment [5] the target is Voltage-gated inwardly rectifying potassium channel KCNH2 (Homo sapiens) (UniProt Q12809). Description: Human Ether-a-go-go-Related Gene (hERG) channel small molecule antagonists: fluorescence cell-based qHTS assay (AID 1671200).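 Further: hERG-expressing U2OS cells given a thallium stimulus after FluxOR II dye loading; nearly all actives have a fitted effect of over 50% in size.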 Particulars: hERG-U2OS cells, FluxOR thallium flux fluorescence; series mostly up to 76.8 µM. The method, boiled down:
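Kinetic two-minute fluorescence traces, sampled at 1 s, were collected following thallium stimulus of U2OS cells (1000 per well) that had been cultured overnight at 37 C and loaded with FluxOR II.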
(Block of hERG is tested as a sign of cardiac risk.)

Values joined by “and” are separate entries in the source; they are usually repeats but may differ in a detail not shown here. Equal values may be shown once. Records with an inconclusive call do not appear. Some structures have more than one record in an assay (separate samples or runs), and their calls can disagree. Active and inactive are the calls of the source. The call rests on the fitted dose curve; in most records, active means well fitted curve in the direction sought with a large enough effect in the repeat runs; inconclusive means weak or mixed curves; inactive means no such curve, though single readings can be large; an effect the other way counts as inactive or inconclusive.

Sequence of Cytochrome P450 2C9 (Homo sapiens) (P11712 whole entry, looked up): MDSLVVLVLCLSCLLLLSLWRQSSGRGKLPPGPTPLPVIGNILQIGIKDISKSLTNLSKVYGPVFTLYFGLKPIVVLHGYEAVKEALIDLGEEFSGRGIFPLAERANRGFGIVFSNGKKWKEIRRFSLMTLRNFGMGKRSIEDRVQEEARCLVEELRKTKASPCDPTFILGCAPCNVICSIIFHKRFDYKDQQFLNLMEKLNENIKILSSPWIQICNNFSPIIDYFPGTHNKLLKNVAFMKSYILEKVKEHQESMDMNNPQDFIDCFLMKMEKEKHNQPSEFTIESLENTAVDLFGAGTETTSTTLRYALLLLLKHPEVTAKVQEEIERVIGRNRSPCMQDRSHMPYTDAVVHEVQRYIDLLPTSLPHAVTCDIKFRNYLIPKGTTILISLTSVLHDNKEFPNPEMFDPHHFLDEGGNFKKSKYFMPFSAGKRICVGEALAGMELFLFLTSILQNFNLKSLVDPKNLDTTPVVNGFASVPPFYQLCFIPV
Sequence of Cytochrome P450 1A2 (Homo sapiens) (P05177 whole entry, looked up): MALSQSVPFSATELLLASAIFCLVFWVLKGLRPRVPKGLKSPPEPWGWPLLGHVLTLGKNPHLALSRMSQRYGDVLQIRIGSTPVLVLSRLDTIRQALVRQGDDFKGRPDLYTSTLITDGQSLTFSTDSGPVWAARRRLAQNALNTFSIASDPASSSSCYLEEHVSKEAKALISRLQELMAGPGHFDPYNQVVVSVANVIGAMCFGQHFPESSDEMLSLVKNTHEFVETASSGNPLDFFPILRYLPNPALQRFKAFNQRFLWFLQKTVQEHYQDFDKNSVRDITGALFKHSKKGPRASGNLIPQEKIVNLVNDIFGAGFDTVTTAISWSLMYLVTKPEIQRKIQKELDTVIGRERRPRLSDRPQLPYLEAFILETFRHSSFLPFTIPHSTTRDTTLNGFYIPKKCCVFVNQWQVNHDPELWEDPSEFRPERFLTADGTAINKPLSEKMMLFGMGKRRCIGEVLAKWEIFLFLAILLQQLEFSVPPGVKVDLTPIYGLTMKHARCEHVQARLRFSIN
Sequence of Voltage-gated inwardly rectifying potassium channel KCNH2 (Homo sapiens) (Q12809 whole entry, looked up): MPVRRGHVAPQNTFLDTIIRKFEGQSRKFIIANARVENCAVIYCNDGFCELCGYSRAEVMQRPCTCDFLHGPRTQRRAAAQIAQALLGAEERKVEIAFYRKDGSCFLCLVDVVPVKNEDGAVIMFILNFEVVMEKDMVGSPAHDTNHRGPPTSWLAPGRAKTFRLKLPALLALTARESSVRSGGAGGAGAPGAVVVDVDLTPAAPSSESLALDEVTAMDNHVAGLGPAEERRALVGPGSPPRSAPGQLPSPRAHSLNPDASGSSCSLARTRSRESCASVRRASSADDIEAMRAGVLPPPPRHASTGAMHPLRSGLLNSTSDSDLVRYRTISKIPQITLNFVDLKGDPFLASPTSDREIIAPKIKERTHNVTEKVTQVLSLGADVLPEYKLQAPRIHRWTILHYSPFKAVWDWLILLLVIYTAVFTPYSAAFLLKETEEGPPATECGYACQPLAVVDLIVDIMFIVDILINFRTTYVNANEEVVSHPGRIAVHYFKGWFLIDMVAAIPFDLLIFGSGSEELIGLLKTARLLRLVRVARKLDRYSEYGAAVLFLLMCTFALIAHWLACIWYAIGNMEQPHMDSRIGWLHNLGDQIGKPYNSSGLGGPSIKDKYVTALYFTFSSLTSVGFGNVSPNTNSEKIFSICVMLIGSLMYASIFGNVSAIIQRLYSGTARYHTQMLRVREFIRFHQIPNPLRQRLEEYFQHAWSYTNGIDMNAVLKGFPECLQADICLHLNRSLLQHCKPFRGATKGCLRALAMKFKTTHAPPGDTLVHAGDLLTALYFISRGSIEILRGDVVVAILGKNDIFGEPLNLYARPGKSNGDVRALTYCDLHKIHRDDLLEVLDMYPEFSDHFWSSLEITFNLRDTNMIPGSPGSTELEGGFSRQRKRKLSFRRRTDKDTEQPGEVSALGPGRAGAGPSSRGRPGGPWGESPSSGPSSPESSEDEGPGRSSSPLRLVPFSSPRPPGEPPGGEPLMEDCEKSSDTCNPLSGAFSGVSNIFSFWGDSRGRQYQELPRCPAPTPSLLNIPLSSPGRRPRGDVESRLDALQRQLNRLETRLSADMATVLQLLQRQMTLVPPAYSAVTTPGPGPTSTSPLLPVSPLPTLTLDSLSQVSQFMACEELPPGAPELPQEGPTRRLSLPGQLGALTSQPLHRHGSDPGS
Sequence of Cytochrome P450 2C19 (Homo sapiens) (P33261 whole entry, looked up): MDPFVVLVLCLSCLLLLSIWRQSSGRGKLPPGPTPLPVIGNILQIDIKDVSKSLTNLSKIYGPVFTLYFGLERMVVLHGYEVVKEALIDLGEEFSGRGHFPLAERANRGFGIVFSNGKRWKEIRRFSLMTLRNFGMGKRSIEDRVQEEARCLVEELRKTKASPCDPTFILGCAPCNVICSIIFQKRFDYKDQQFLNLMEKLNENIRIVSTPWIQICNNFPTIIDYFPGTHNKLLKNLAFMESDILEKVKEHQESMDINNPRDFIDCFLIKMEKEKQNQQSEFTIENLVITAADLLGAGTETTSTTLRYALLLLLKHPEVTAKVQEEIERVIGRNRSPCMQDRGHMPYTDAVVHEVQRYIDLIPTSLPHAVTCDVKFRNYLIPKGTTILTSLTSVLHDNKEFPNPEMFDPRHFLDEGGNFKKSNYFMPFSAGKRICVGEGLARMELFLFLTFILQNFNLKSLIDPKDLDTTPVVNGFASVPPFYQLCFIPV

In the case of `CN(C)c1ccc(Cc2ccc(N(C)C)cc2)cc1`, the Potency is 179 nM (active) and 356 nM (active) in experiment [1]; 12.7 µM (active) and 31.7 µM (active) in experiment [2]; 2.26 µM (active) and 5.03 µM (active) in experiment [3]; 35.7 µM (active) and 15.9 µM (active) in experiment [4].

Consider `CCCCCCCCCCN`, for which the Potency was 7.14 µM (active) and 5.64 µM (active) in experiment [1]; 31.9 µM (active) and 31.7 µM (active) in experiment [3]. For the same molecule, the Potency result in experiment [5] was “inactive”.

On to `O=C(O)c1ccccc1C(=O)O`, for which, in experiment [1], the Potency is 41.2 µM (active) and 82.1 µM (active). Moreover, in experiment [5], the Potency entry is “inactive”.

With `CN/C(=C\[N+](=O)[O-])NCCSCc1csc(CN(C)C)n1`, the Potency result in experiment [2], in experiment [3] and in experiment [5] was “inactive” each time.

Regarding `CC(=O)OCc1ccco1`, in experiment [1], the Potency was 70.6 µM (active) and inactive. Besides, the Potency entry in experiment [3], in experiment [5] and in experiment [4] was “inactive” throughout.

For the molecule `O=S(=O)(O)c1ccccc1`, the Potency result in experiment [5] was “inactive”.

As for `O=S(=O)(O)c1ccc(N=Nc2c(O)ccc3cc(S(=O)(=O)O)ccc23)cc1`, the Potency in experiment [1] was 71.3 µM (active); in experiment [3], 40.1 µM (active). Moreover, the Potency result in experiment [5] and in experiment [4] was “inactive” throughout.

Consider `CCCCOC(=O)c1ccc(N)cc1`, for which the Potency result in experiment [5] is “inactive”.

On to `CC1(C)OC[C@@H]2O[C@@]3(C(=O)O)OC(C)(C)O[C@H]3[C@@H]2O1`, for which the Potency result in experiment [1], in experiment [3], in experiment [5] and in experiment [4] was “inactive” each time.

`NC(=S)NNC(N)=S`: the Potency in experiment [1] is 34.7 µM (active) and inactive. For the same molecule, the Potency entry in experiment [3], in experiment [5] and in experiment [4] was “inactive” each time.

Take `O=[N+]([O-])c1ccc2nc[nH]c2c1`: the Potency entry in experiment [1], in experiment [5] and in experiment [4] was “inactive” in each case. In experiment [3], the Potency was 36.3 µM (active) and 39.9 µM (active).

As for `CC(C)(Oc1ccc(CCNC(=O)c2ccc(Cl)cc2)cc1)C(=O)O`, the Potency result in experiment [1], in experiment [3], in experiment [5] and in experiment [4] was “inactive” in each case.

For `c1ccc(Oc2ccccc2)cc1`, the Potency result in experiment [1], in experiment [3], in experiment [5] and in experiment [4] was “inactive” each time.

With `CCCCCCCO`, the Potency in experiment [1] is 72 µM (active) and inactive. Further, the Potency entry in experiment [3], in experiment [5] and in experiment [4] was “inactive” throughout.

As for `Brc1ccc(Br)c(Br)c1`, the Potency result in experiment [1], in experiment [3], in experiment [5] and in experiment [4] was “inactive” in each case.

On to `CCCOC(=O)c1ccccc1`, for which the Potency result in experiment [1], in experiment [3], in experiment [5] and in experiment [4] was “inactive” throughout.

Consider `CCCCCCC=O`, for which the Potency in experiment [1] is 40.8 µM (active) and 39.9 µM (active). The Potency result in experiment [3], in experiment [5] and in experiment [4] was “inactive” throughout.

Regarding `CCOCCOCCOCCO`, the Potency in experiment [1] was 82.4 µM (active) and inactive. In addition, the Potency result in experiment [5] is “inactive”.

Consider `CCOC(=O)c1ccc(N)cc1`, for which the Potency is 39.9 µM (active) and inactive in experiment [1]; 12.6 µM (active) in experiment [3]. The Potency entry in experiment [5] and in experiment [4] was “inactive” in each case.

On to `COc1ccc(C)cc1N`, for which the Potency in experiment [1] is 38.6 µM (active) and 35.6 µM (active); in experiment [3] it was 28.3 µM (active); in experiment [4] it was 6.86 µM (active) and 20 µM (active). The Potency result in experiment [5] is “inactive”.

Regarding `COc1ccc(OC)cc1`, the Potency in experiment [1] was 40.7 µM (active) and inactive. In addition, the Potency entry in experiment [5] and in experiment [4] was “inactive” throughout.

`CCNc1cccc(C)c1`: the Potency in experiment [1] is 30.5 µM (active) and inactive. For the same molecule, the Potency entry in experiment [3], in experiment [5] and in experiment [4] was “inactive” throughout.

Regarding `COCCOC(=O)c1ccccc1C(=O)OCCOC`, the Potency in experiment [1] was 22.6 µM (active) and 25.2 µM (active); in experiment [3] it was 22.6 µM (active) and 35.6 µM (active). Moreover, the Potency result in experiment [5] and in experiment [4] was “inactive” each time.

`CCOCC(=O)O`: the Potency entry in experiment [1], in experiment [3], in experiment [5] and in experiment [4] was “inactive” each time.

With `O=C(O)c1ccc(C(=O)O)c(C(=O)O)c1`, the Potency result in experiment [1], in experiment [3], in experiment [5] and in experiment [4] was “inactive” in each case.

For `COc1ccccc1OCC(O)CO` (stereo unspecified), in experiment [5], the Potency result is “inactive”.

Take `CC(CCO)CC(C)(C)C` (stereo unspecified): the Potency entry in experiment [1] was “inactive and 79.6 µM (active)”. In addition, the Potency result in experiment [3], in experiment [5] and in experiment [4] was “inactive” throughout.

Take `CC(=O)OC1CC(C)OC(C)O1` (stereo unspecified): in experiment [1], the Potency is 70.1 µM (active) and inactive. For the same molecule, the Potency result in experiment [3], in experiment [5] and in experiment [4] was “inactive” in each case.

For `CC1(C)NC(=O)NC1=O`, the Potency result in experiment [1], in experiment [5] and in experiment [4] was “inactive” in each case. For the same molecule, the Potency in experiment [3] is 35.8 µM (active).

`CC(C)c1cccc(C(C)C)c1`: the Potency entry in experiment [3] and in experiment [5] was “inactive” each time.

As for `CC(C)CC(C)O` (stereo unspecified), the Potency entry in experiment [1], in experiment [5] and in experiment [4] was “inactive” in each case.

For the molecule `N[C@H](Cc1c[nH]c2ccccc12)C(=O)O`, the Potency result in experiment [1] and in experiment [5] was “inactive” each time.

Consider `NCCN1CCNCC1`, for which the Potency result in experiment [1], in experiment [3], in experiment [5] and in experiment [4] was “inactive” in each case.

For `CC(C)CC(=O)CC(C)CC(C)C` (stereo unspecified), the Potency in experiment [1] is 79.2 µM (active) and inactive. Also, the Potency entry in experiment [3], in experiment [5] and in experiment [4] was “inactive” in each case.

For the molecule `CCCCC(C=O)CC` (stereo unspecified), the Potency result in experiment [1], in experiment [3], in experiment [5] and in experiment [4] was “inactive” each time.

In the case of `COC(=O)CCCC(=O)OC`, the Potency entry in experiment [1], in experiment [3], in experiment [5] and in experiment [4] was “inactive” each time.

For the molecule `CN(C)CCOC(=O)COc1ccc(Cl)cc1`, the Potency result in experiment [2], in experiment [5] and in experiment [4] was “inactive” throughout.

Take `C=CCc1ccc(OC)c(OC)c1`: the Potency entry in experiment [1], in experiment [5] and in experiment [4] was “inactive” throughout. Also, the Potency in experiment [3] is 18 µM (active) and 22.4 µM (active).

For `Nc1ccc(Cl)c(N)c1`, the Potency in experiment [1] is 11.3 µM (active) and 20 µM (active); in experiment [3], 40 µM (active) and 35.6 µM (active); in experiment [4], 11.3 µM (active) and 31.7 µM (active). The Potency entry in experiment [5] is “inactive”.

On to `C[C@]12CCC(=O)C=C1CC[C@@H]1[C@@H]2[C@@H](O)C[C@@]2(C)[C@H]1CC[C@]2(O)C(=O)CO`, for which the Potency result in experiment [1] and in experiment [5] was “inactive” each time.

Source of the values: PubChem BioAssay (Tox21).
